A selection: hits, their analogues and other compounds. The true share with any hit is near 1.5%.
MRP reversal: MRP-mediated drug resistance reversal; H69AR cells + 2 uM doxorubicin, CellTiter-Glo, 72 h; differential viability (reversal), % at 10 µM; 85,000 compounds, 0.04% hits; AID 602;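 active = viability drop by adding the cancer drug above about 55%, with treated viability meeting a 40% cutoff, limit read from the data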;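 also: viability without doxorubicin minus viability with 2 µM doxorubicin for each compound; larger differential means the compound sensitizes cells more to doxorubicin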
F-actin modifier: cytoskeleton assembly modification; 91,000 compounds, 0.18% hits; inhibition, % at 2 µM; AID 836; HUVEC TNFa F-actin phalloidin imaging, high content;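 active = inhibition above the batch mean plus 3 SD and confirmed as a hit by visual image inspection, cut at about 30% in these data, passing the limit was not always enough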
VCAM1 TNFa inh: reduces TNF alpha induced VCAM1 expression in HUVEC. AID 802. 95,000 compounds, 0.48% hits. inhibition, % at 2 µM. HUVEC TNFa-induced VCAM-1 immunofluorescence, high-content imaging;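 active = inhibition above the batch mean plus 3 SD, with images confirmed as a hit by eye, cut at about 37% in these data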;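 also: 0% = TNF-stimulated DMSO wells and 100% = unstimulated control wells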
E-sel TNF inh: blocks E-selectin expression induced by TNF alpha. inhibition, % at 2 µM. HUVEC TNFa-induced E-selectin immunofluorescence, high content. 120,000 compounds, 0.71% hits;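 active = inhibition above the batch mean plus 3 SD, and confirmed as a hit on visual image review, cut at about 43% in these data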;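 also: 0% = TNF-stimulated DMSO wells and 100% = unstimulated control wells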
MRP-1 activ: activates MRP-1. H69AR cells + doxorubicin, viability rescue, CellTiter-Glo. viability increase, % at 10 µM. 140,000 compounds, 0.61% hits. AID 799;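 active = viability gain under doxorubicin at or above a set limit, the compound median plus 3 SD, cut at about 4.7% in these data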;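 also: MRP-1 overexpressing cells given doxorubicin 25 µM after compound pretreatment; 18-22 h compound pretreatment then 72 h with doxorubicin before readout; 0% = doxorubicin-only wells and 100% = vehicle-treated cells without doxorubicin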
* hit, by the source's call; nt = not tested or not shown.

SMILES	MRP reversal	F-actin modifier	VCAM1 TNFa inh	E-sel TNF inh	MRP-1 activ
CC1(C)Cc2c(c(-c3ccccc3)[nH]c(=O)c2C#N)CS1	-13.1	0.6	-4.2	nt	-3.0
CSCCC(NS(=O)(=O)c1c(Cl)cccc1Cl)C(=O)O (stereo not given)	nt	nt	nt	-19.5	nt
CCN(CC)CCN(C)Cc1ccc(Br)cc1	-10.1	6.6	13.6	nt	-1.6
CCOc1cc(/C=C2/C(=O)N(c3ccccc3)N=C2C)ccc1OC(=O)c1ccco1	nt	-11.9	44.2*	57.4	-1.2
c1ccc(-n2c(Sc3cnccn3)nnc2-c2cccs2)cc1	9.9	-12.2	-2.8	63.3*	-0.7
O=C(Nc1ccc(CCC(=O)N2CCCC2)cc1)c1ncn[nH]1	0.2	nt	-20.9	-6.1	-3.1
O=C(Cc1csc(-c2ccccc2)n1)Nc1ccc(C(F)(F)F)cc1	nt	nt	nt	23.3	-0.8
CCOC(=O)C1C(=O)NC(N2CCCCC2)=NC1c1ccco1 (stereo not given)	-4.3	-16.2	97.0*	1.5	-1.0
CSc1nnc2n(C3CCCCC3)c(=O)c3c4c(sc3n12)CCCC4	8.4	nt	nt	nt	nt
COC(=O)C1CCN(C(=O)C2CCCCC2)CC1	4.5	6.3	-14.8	-17.2	0.3
COc1cc(CNCc2ccco2)ccc1OCc1ccccc1	nt	46.1*	-4.6	57.1*	-1.3
CCOC(=S)NC(=O)c1sc2ccccc2c1Cl	nt	14.7	6.3	1.2	8.5*
CCOc1ccc(CCNC(=O)CSc2cc(=O)n(CC)c3ccccc23)cc1OCC	nt	nt	nt	-8.1	-1.9
COc1ccccc1C1C(C(=O)c2sc(C)nc2C)=C(O)C(=O)N1CCN1CCOCC1 (stereo not given)	nt	nt	nt	nt	7.6*
COc1ccc(-c2cc(C)nc(SCc3cccc(C(=O)O)c3)n2)cc1	nt	nt	nt	68.6*	-1.5
CCOC(=O)c1c(-c2cccc([N+](=O)[O-])c2)csc1NC(=O)C1CC1	nt	-0.5	3.6	-46.7	-2.1
CCCOc1ccc([N+](=O)[O-])cc1C1NC(=S)NC(c2ccccc2)=C1C(=O)OCC (stereo not given)	nt	-17.4	24.6	70.4*	-4.1
CCOC(=O)c1ccc(CNC(=O)CCC(=O)O)cc1	-10.9	34.0*	9.5	15.0	0.3
CC1CC1C(=O)Nc1nc(-c2cccs2)c(-c2cccs2)s1 (stereo not given)	nt	nt	nt	nt	0.3
COc1ccc(CNn2c(-c3ccccc3F)nc3ccccc3c2=O)cc1OC	nt	nt	nt	-27.9	nt
CCCc1nnc(NC(=O)C(CC)OC(=O)c2cc(C)nc3ccccc23)s1 (stereo not given)	nt	5.4	-16.8	16.1	-2.5
C=CCOc1ccc(CNc2ccc(NC(=O)CC(C)C)cc2)cc1OC	nt	nt	nt	15.3	17.7*
COc1ccc(/C=C2\CC/C(=C\c3ccc(OC)c(OC)c3)C2=O)cc1OC	nt	nt	nt	nt	-1.5
O=C1CC(NN2CCCCC2)C(=O)N1c1ccccc1 (stereo not given)	nt	nt	nt	-14.1	nt
Cc1ccc(/C([O-])=C(/C(=S)NCc2ccccc2)[n+]2cccc(CO)c2)cc1[N+](=O)[O-]	nt	nt	nt	73.4*	nt
SMILES	MRP reversal	F-actin modifier	VCAM1 TNFa inh	E-sel TNF inh	MRP-1 activ
COc1ccc(NC(=O)C(CC(C)C)NC(=O)c2ccccc2C)cn1 (stereo not given)	3.1	0.9	9.3	-12.9	-1.3
O=[N+]([O-])c1ccc(S(=O)(=O)NCCc2ccncc2)cc1	nt	nt	nt	-10.9	nt
CC(C)NS(=O)(=O)c1ccc(OCC(=O)Nc2ccc(F)cc2F)cc1	17.9	8.0	-7.8	-6.4	0.5
Cc1ccccc1NC(=O)C(=O)NCc1ccccn1	nt	12.5	7.2	4.5	0.9
CCSc1nnc(NC(=O)c2cc(C)on2)s1	15.6	12.4	26.9	12.9	-0.5
Cc1ccc(N(C)S(=O)(=O)c2cccc(C(=O)Oc3ccc4c(C)cc(=O)oc4c3)c2)cc1	nt	nt	nt	nt	4.8*
CC(C)Oc1ccc(-c2nn(-c3ccccc3)cc2/C=c2\sc3ncnn3c2=O)cc1	-7.1	21.8	3.4	-13.2	5.8*
COc1ccccc1C1=NNC(=Nc2cccc(S(=O)(=O)N(C)C)c2)SC1	nt	nt	nt	-19.1	nt
CN1CCc2c1nc1ccccc1c2N=C1CCCN1Cc1ccccc1	nt	nt	nt	-14.2	-2.8
CCN(CC)c1ccc(NC(=O)COC(=O)/C=C/c2nc3ccccc3s2)cc1	nt	nt	nt	62.1*	-1.5
O=C(Nc1nc(COc2ccccc2)cs1)c1ccccc1F	nt	nt	nt	nt	5.3*
COc1ccc(CN=C2NC(=O)CC(C(=O)Nc3ccccc3C)S2)cc1 (stereo not given)	nt	nt	nt	6.2	6.0*
COc1cccc(/C=N/NC(=O)C(=O)NCc2ccco2)c1O	nt	10.9	0.1	nt	6.0*
COc1cccc2cc(/C(C)=N/Nc3nc(-c4cc(C)ccc4C)cs3)c(=O)oc12	nt	7.3	1.5	-5.2	0.8
CCn1c(SCC(=O)Nc2nc(-c3ccccc3)cs2)nc2c1c(=O)n(C)c(=O)n2C	nt	nt	nt	nt	-4.5
CCOC(=O)CSc1nc2cc(OC)ccc2cc1C#N	-3.5	5.4	-9.3	99.9*	-5.4
Cc1nc2ccccn2c1C(=O)CSc1ccccc1	nt	nt	nt	-20.5	nt
O=C1c2ccccc2-c2ncnc3cccc1c23	-17.3	11.4	5.6	64.7*	nt
Nc1nnc(SCc2ccccc2Cl)s1	9.0	-1.0	-7.8	-1.5	0.2
COc1ccc(Cn2cc(F)c(=O)n(CCC(C)C)c2=O)cc1[N+](=O)[O-]	nt	14.9	15.6	4.9	-1.4
O=[N+]([O-])/C=C/c1c(OCc2ccccc2)ccc2ccccc12	0.7	nt	56.3*	8.2	-2.3
CCCCOC(=O)Nc1ccc(S(=O)(=O)Nc2ccc([N+](=O)[O-])cc2)cc1	nt	nt	nt	-6.8	4.7*
O=C(CSc1ncn(-c2ccccc2)n1)Nc1ccc2c(c1)OCCO2	-0.8	nt	nt	72.1*	-4.6
CCS(=O)(=O)N1CCN(c2ccc([N+](=O)[O-])c(N3CCOCC3)c2)CC1	nt	nt	nt	96.9*	-2.1
Nc1c(C(=O)NCc2ccc(Cl)cc2)sc2nc3c(c(C(F)(F)F)c12)CCC3	nt	-34.8	-6.3	64.9*	-0.1
SMILES	MRP reversal	F-actin modifier	VCAM1 TNFa inh	E-sel TNF inh	MRP-1 activ
O=C(COC(=O)c1c(Cl)cccc1Cl)Nc1cc(Cl)ccc1Oc1ccccc1	nt	nt	nt	nt	6.6*
Cc1cc(C)c(S(=O)(=O)N2CCOC2CNC(=O)C(=O)NCc2cccnc2)c(C)c1 (stereo not given)	nt	nt	nt	-16.8	-1.0
CCOc1ccc(CN(C)CC(=O)Nc2ccc([N+](=O)[O-])cc2Cl)cc1	nt	nt	nt	nt	2.5
O=c1c(C(c2ccccc2)c2c(O)sc3ccccc3c2=O)c(O)sc2ccccc12	24.6	-15.4	3.0	-0.7	-0.9
CC(C)(C)c1ccc(/C([O-])=C(/C(=S)NCc2ccco2)[n+]2ccccc2)cc1	nt	-1.7	7.9	nt	-3.4
Cc1cc(C)c2nc(SCC(=O)N3CC(=O)Nc4ccccc43)c(C#N)cc2c1	-38.3	27.3	99.6*	-36.4	-5.7
CCCCNC(=S)NNC(=O)c1ccc(Br)o1	nt	nt	nt	-1.7	-1.8
CC(=O)n1c(Cl)c(NC(=O)CCl)c2ccccc21	0.2	-2.8	28.6	-2.5	-3.3
O=S(=O)(c1cccs1)N1CCN(CC(O)COc2cccc(Br)c2)CC1 (stereo not given)	nt	-13.0	94.1*	-7.8	0.3
O=C(Oc1csc(=S)n1C(=O)c1ccccc1)c1ccccc1	-7.3	-71.3	98.4*	-2.1	0.2
